In PubChem BioAssay (EPA / NIEHS) one finds AC50 and outcome data, which are given here for 5 molecules.

A short description of test [1]: APR_HepG2_CellCycleArrest_24hr: Apredica 24-hour HepG2 Assay for Cell Cycle Arrest (AID 2282905).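 Also: cell cycle arrest scored as ratio of 2N to 4N nuclear DNA content.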 As to conditions: imaging, actives raise or lower the signal. The method in brief:
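HepG2 cells were exposed to compounds at 0.39–200 uM (ten concentrations, duplicate) in 0.5% v/v DMSO for 24 hr. After formaldehyde fixation and Triton permeabilization, Hoechst 33342-stained nuclei were imaged at 20x; DNA content was quantified, with bidirectional fitting against DMSO.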

Test [2] in a line: APR_HepG2_NuclearSize_24hr: Apredica 24-hour HepG2 Assay for Nuclear Size (AID 2282907). As to conditions: high-content imaging, actives raise or lower the signal. The method in brief:
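HepG2 human liver cells were exposed for 24 hr to compounds at 0.39–200 uM (ten concentrations, duplicate) in 0.5% v/v DMSO. They were then formaldehyde-fixed, Triton-permeabilized and Hoechst 33342-stained, and nuclear diameter was imaged at 20x. Bidirectional fits were made against DMSO.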

A short description of test [3]: APR_HepG2_CellLoss_24hr: Apredica 24-hour HepG2 Assay for Cell Loss (AID 2282908).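 As to AC50: fit in both directions so a hit may be cell loss or gain.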 As to conditions: high-content imaging. The method in brief:
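Compounds were tested at 0.39–200 uM in duplicate with 0.5% v/v DMSO final. Cells were then fixed in 3.7% formaldehyde, Hoechst 33342 nuclei were imaged at 20x by HCS, and cell number was fitted bidirectionally against DMSO.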

The nature of test [4]: APR_HepG2_MicrotubuleCSK_24hr: Apredica 24-hour HepG2 Assay for Microtubule CSK Stabilty (AID 2282909). The settings on record: HepG2 microtubule cytoskeleton imaging, actives raise or lower the signal. The method in brief:
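HepG2 cells exposed 24 h to compounds at 0.39–200 uM (duplicate, 0.5% v/v DMSO final), then fixed, permeabilized and immunostained for alpha-tubulin with Hoechst 33342. Cytoskeleton imaged at 20x; bidirectional fit versus DMSO baseline.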

Test [5] is described as follows: APR_HepG2_MitoticArrest_24hr: Apredica 24-hour HepG2 Assay for Mitotic Arrest (AID 2282910). The settings on record: high-content imaging, actives raise or lower the signal. The method in brief:
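Compounds are dosed onto HepG2 cells across ten concentrations up to 200 uM for 24 hr. Cells are then fixed in 3.7% formaldehyde, permeabilised, and labelled for phospho-histone H3 and nuclei; images are scored by cell cycle analysis and fitted bidirectionally relative to DMSO.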

Test [6] in a line: APR_HepG2_MitoMembPot_24hr: Apredica 24-hour HepG2 Assay for Mitochondrial Membrane Potential (AID 2282911). The settings on record: imaging, actives raise or lower the signal. The method in brief: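 Mitochondrial membrane potential imaged via MitoTracker Red CMXRos (250 nM, 30 min pre-fixation) in fixed HepG2 cells with Hoechst nuclear identification. Ten concentrations 0.39–200 uM, 24 h treatment, 0.5% DMSO; CCCP as positive control.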

A short description of test [7]: APR_HepG2_MitoMass_24hr: Apredica 24-hour HepG2 Assay for Mitochondrial Mass (AID 2282912). As to conditions: high-content imaging, actives raise or lower the signal. The method in brief: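 Human HepG2 liver cells were exposed for 24 hr to compounds at 0.39–200 uM (duplicates, 0.5% v/v DMSO final). They were stained live with 250 nM MitoTracker Red CMXRos for 30 min, fixed in 3.7% formaldehyde, and imaged by HCS fluorescence; signals were fitted bidirectionally against DMSO.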

A short description of test [8]: APR_HepG2_p53Act_24hr: Apredica 24-hour HepG2 Assay for p53 Activation (AID 2282913).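 Also: p53 protein immunofluorescence averaged per cell in HepG2 with Hoechst nuclei.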 As to conditions: high-content imaging, actives raise or lower the signal. The method in brief: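 Fluorescence imaging of formaldehyde-fixed HepG2 cells labelled for p53 and with Hoechst, 24 h after dosing (0.39–200 uM, duplicate wells, 0.5% v/v DMSO). Signal fitted in both directions relative to DMSO.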

Test [9] can be described thus: APR_HepG2_CellCycleArrest_72hr: Apredica 72-hour HepG2 Assay for Cell Cycle Arrest (AID 2282914). The settings on record: high-content imaging, actives raise or lower the signal. The method in brief: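 Read-out: nuclear DNA content from Hoechst 33342 high-content imaging (20x, six fields/well) after 3.7% formaldehyde fixation, fitted bidirectionally against DMSO. Treatment was 72 h in HepG2, ten concentrations 0.39–200 uM, duplicate, 0.5% DMSO.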

The nature of test [10]: APR_HepG2_CellLoss_72hr: Apredica 72-hour HepG2 Assay for Cell Loss (AID 2282915). As to conditions: high-content imaging. The method in brief:
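Cell number comes from Hoechst 33342-labelled nuclei, imaged at 20x after 3.7% formaldehyde fixation. Dosing was 0.39–200 uM, ten concentrations in duplicate, 0.5% DMSO final, for 72 h. Bidirectional fit relative to DMSO baseline.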

A short description of test [11]: APR_HepG2_P-H2AX_72hr: Apredica 72-hour HepG2 Assay for H2AX Phosphorylation (AID 2282916).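 Also: phospho-histone H2A.x immunostain intensity per cell marking DNA damage.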 As to conditions: imaging, actives raise or lower the signal. The method in brief:
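HepG2 human liver cells were exposed for 72 hr to compounds at 0.39–200 uM (10 concentrations, duplicate per plate) in 0.5% v/v DMSO. Fixed, permeabilized cells were immunolabeled for phospho-histone H2A.x with Hoechst 33342 and imaged by HCS fluorescence; bidirectional fit versus DMSO.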

A short description of test [12]: APR_HepG2_MitoMembPot_72hr: Apredica 72-hour HepG2 Assay for Mitochondrial Membrane Potential (AID 2282917). As to conditions: imaging, actives raise or lower the signal. The method in brief: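 Membrane potential read by MitoTracker Red CMXRos (250 nM, 30 min, pre-fixation) fluorescence imaging of HepG2 after 72 hr exposure. Ten concentrations, 0.39–200 uM, duplicate wells, 0.5% DMSO; fitted in both directions against DMSO baseline.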

The nature of test [13]: APR_HepG2_MitoticArrest_72hr: Apredica 72-hour HepG2 Assay for Mitotic Arrest (AID 2282918). As to conditions: high-content imaging, actives raise or lower the signal. The method in brief:
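High-content imaging of fixed human HepG2 cells after 72 h compound exposure (0.39–200 uM, duplicates, 0.5% DMSO); mitotic arrest scored from phospho-histone H3 and nuclear Hoechst staining relative to DMSO.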

Test [14] is described as follows: APR_HepG2_MicrotubuleCSK_72hr: Apredica 72-hour HepG2 Assay for Microtubule CSK Stabilty (AID 2282919). As to conditions: HepG2 microtubule cytoskeleton, high-content imaging, actives raise or lower the signal. The method in brief:
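Read-out is tubulin fluorescence intensity from high-content imaging of HepG2 cells, with nuclei identified by Hoechst 33342. Treatment lasts 72 h at 0.39–200 uM, and curves are fitted bidirectionally against the DMSO negative control.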

Test [15] is described as follows: APR_HepG2_P-H2AX_24hr: Apredica 24-hour HepG2 Assay for H2AX Phosphorylation (AID 2282920). As to conditions: high-content imaging, actives raise or lower the signal. The method in brief:
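High-content imaging of phospho-histone H2A.x immunofluorescence, nuclei counterstained with Hoechst 33342, in fixed HepG2 cells. Compounds ran 0.39–200 uM in duplicate for 24 h, final DMSO 0.5%. Signal change fitted both directions against DMSO.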

Test [16] is described as follows: APR_HepG2_StressKinase_72hr: Apredica 72-hour HepG2 Assay for Stress Kinase (AID 2282921). As to conditions: HepG2 stress kinase (phospho-c-Jun) imaging, actives raise or lower the signal. The method in brief:
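Cells were exposed for 72 h to ten concentrations (0.39–200 uM, duplicate) at 0.5% v/v DMSO final, then fixed with 3.7% formaldehyde, permeabilized and immunostained for phospho-c-Jun (Cy3 secondary) with Hoechst nuclear counterstain.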

The nature of test [17]: APR_HepG2_StressKinase_24hr: Apredica 24-hour HepG2 Assay for Stress Kinase (AID 2282922). As to conditions: HepG2 stress kinase (phospho-c-Jun) imaging, actives raise or lower the signal. The method in brief: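 HepG2, 24 hr dosing, 0.39–200 uM in duplicate, 0.5% DMSO; formaldehyde fix (3.7%), 0.5% Triton X-100; anti-phospho-c-Jun + Cy3 secondary, Hoechst counterstain; ArrayScan imaging; bidirectional curve fit vs DMSO baseline.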

Test [18] can be described thus: APR_HepG2_p53Act_72hr: Apredica 72-hour HepG2 Assay for p53 Activation (AID 2282923).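 Also: average cellular p53 protein immunofluorescence intensity in HepG2 cells.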 The settings on record: high-content imaging, actives raise or lower the signal. The method in brief: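 Cells were dosed for 72 hr with compounds at 0.39–200 uM in duplicate (final DMSO 0.5% v/v), then fixed in 3.7% formaldehyde, permeabilized with Triton X-100 and immunostained for p53 (Cy5) with Hoechst 33342 nuclear counterstain.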

Test [19] in a line: APR_HepG2_MitoMass_72hr: Apredica 72-hour HepG2 Assay for Mitochondrial Mass (AID 2282924).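 Also: MitoTracker Red CMXRos stain intensity per cell imaged as mitochondrial mass.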 The settings on record: high-content imaging, actives raise or lower the signal. The method in brief:
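HepG2, 72 hr cmpd, 10 conc 0.39–200 uM in dup, DMSO 0.5% v/v. MitoTracker Red CMXRos 250 nM 30 min pre-fix; formaldehyde 3.7% fix 30 min RT. HCS imaging, gain/loss fit vs DMSO.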

Test [20] is described as follows: APR_HepG2_NuclearSize_72hr: Apredica 72-hour HepG2 Assay for Nuclear Size (AID 2282925). The settings on record: high-content imaging, actives raise or lower the signal. The method in brief:
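HepG2; cpd 0.39–200 uM, 10 conc, duplicate; 72 h; DMSO 0.5% v/v; fix 3.7% formaldehyde 30 min RT; Triton permeabilization; Hoechst 2 ug/mL; HCS imaging 20x; nuclear diameter; gain/loss fit vs DMSO.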

The source made the active and inactive calls. The calls were made as follows: active = hit-call score of the fitted dose curve at least 0.9, where 1 is the maximum; inactive = score below 0.9.

`CC(C)(OOC(C)(C)c1ccccc1)c1ccccc1`: the AC50 in test [1] was 36.4 µM (active); in test [3], 69.6 µM (active); in test [4] it was 77.2 µM (active); in [5], 29.9 µM (active); in test [7] it was 19.6 µM (active); in [10], 44.4 µM (active). In test [13], the AC50 was 41.9 µM (active). The call in [2], in [6], in [8], in [9], in test [11] and in test [12] was inactive. The outcome in [14], in test [15], in [16], in test [17], in test [18] and in test [19] was inactive. Besides, the result in test [20] was inactive.
For `COc1cc(C=O)cc2c1[C@H](COC(N)=O)[C@]1(OC(C)=O)ON2C[C@H]2[C@@H]1N2C(C)=O`, the call in test [1], in test [2], in test [3], in [4], in test [5] and in test [7] was inactive. The call in test [8], in test [9], in test [10], in [11], in test [12] and in test [13] was inactive. In addition, the molecule was called inactive in test [14], in test [15], in test [16], in test [17], in test [18] and in test [19]. The molecule was called inactive in [20]. In test [6], the AC50 was 0.474 µM (active).
Take `c1ccc(NNc2ccccc2)cc1`: the outcome in test [1], in test [2], in [3], in test [4], in test [5] and in test [6] was inactive. Moreover, the result in [7], in test [12], in test [14], in test [15], in test [16] and in test [17] was inactive. Also, in [20], the molecule was called inactive. Moreover, the AC50 in [8] is 110 µM (active); in [9] it was 104 µM (active); in test [10], 97.9 µM (active); in [11], 100 µM (active); in test [13], 100 µM (active); in test [18] it was 98.9 µM (active). The AC50 in test [19] is 150 µM (active).
As to `COP(=S)(OC)SCN1C(=O)c2ccccc2C1=O`, the molecule was classed as inactive in test [1], in [2], in test [3], in [4], in test [5] and in [6]. The molecule was classed as inactive in [7], in [8], in test [9], in test [10], in test [11] and in [12]. Besides, the molecule was classed as inactive in [13], in [14], in [15], in [16], in test [17] and in [18]. Further, the outcome in [19] and in test [20] was inactive.
For `CC(C)(C)C(O)(CCc1ccc(Cl)cc1)Cn1cncn1` (stereo not given), the call in test [1], in test [2], in test [6], in test [12] and in [20] was inactive. The AC50 in test [3] is 104 µM (active); in test [4] it was 115 µM (active); in [5] it was 107 µM (active); in test [7], 124 µM (active); in [8], 110 µM (active); in test [9], 102 µM (active). Besides, the AC50 in test [10] was 116 µM (active); in test [11], 111 µM (active); in test [13], 99.6 µM (active); in test [14] it was 107 µM (active); in [15], 113 µM (active); in test [16], 113 µM (active). The concentration at half-maximal activity (AC50) is 108 µM (active) in test [17], 121 µM (active) in test [18] and 105 µM (active) in test [19].
